Compound activity as filed in PubChem BioAssay.
PRMT1 inh: blocks human protein arginine methyltransferase 1. inhibition, % at 2.79 µM. recombinant PRMT1, activity-based probe fluorescence polarization. 370,000 tested, 1.3% active. Q99873;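 active = inhibition above about 21% made by adding two undisclosed values, limit read from the data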
SIAE inh: blocks human sialic acid acetylesterase; SIAE FP-Rh probe binding, fluorescence polarization; inhibition, % at 9.66 µM; 370,000 tested, 0.69% active;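 active = inhibition above a cutoff: mean of compounds within the control limits plus 3 SD of those, cut at about 17% in these data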
TCR CD3 inh: human TCR-CD3 binding inhibition | 360,000 tested, 0.37% active | TAMRA-labeled TCR probe fluorescence, biochemical | inhibition, % at 9.4 µM; in the data active = inhibition above about 19%;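 note: recombinant mutant TCR 2C K166C tagged with TAMRA read by polarization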
PME-1 primary: blocks human protein phosphatase methylesterase 1. Q9Y570. inhibition, % at 5.9 µM. AID 2130. 320,000 tested, 0.53% active. recombinant PME-1, FP-Rh probe fluorescence polarization;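 active = inhibition above the campaign mean of all compounds plus 3 SD, cut at about 26% in these data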;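 note: competitive labeling of PME-1 active site by serine hydrolase directed probe; inhibitors block probe labeling so polarization falls and inhibition rises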
Target sequence (Q9Y570 whole entry, looked up): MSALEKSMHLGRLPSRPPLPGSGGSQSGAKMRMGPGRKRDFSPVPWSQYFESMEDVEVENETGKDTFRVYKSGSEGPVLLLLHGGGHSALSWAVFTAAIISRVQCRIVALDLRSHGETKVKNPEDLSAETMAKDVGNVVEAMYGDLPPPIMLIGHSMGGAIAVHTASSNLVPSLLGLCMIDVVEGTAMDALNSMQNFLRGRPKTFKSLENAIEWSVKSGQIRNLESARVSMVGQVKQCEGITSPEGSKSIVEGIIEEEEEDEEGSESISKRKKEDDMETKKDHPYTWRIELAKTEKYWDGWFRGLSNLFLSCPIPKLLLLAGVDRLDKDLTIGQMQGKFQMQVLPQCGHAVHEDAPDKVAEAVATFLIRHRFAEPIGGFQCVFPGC
PAD4 inh: blocks human protein arginine deiminase 4; Q9UM07; recombinant PAD4, RCA probe fluorescence polarization; inhibition, % at 6.36 µM; 330,000 tested, 0.41% active; AID 485272;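 active = percent inhibition above a cutoff equal to the mean of all tested compounds plus 3 SD, cut at about 15% in these data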
Fam108B counter: blocks mouse Fam108B hydrolase in RBBP9 counter-screen; recombinant Fam108B, FP-Rh probe fluorescence polarization; inhibition, % at 9.51 µM; 300,000 tested, 0.33% active; AID 1947;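 active = inhibition above the screen mean inhibition plus 3 SD, computed separately per campaign, cut at about 18% in these data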;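 note: inhibitors lower polarization as less probe binds the enzyme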
A number is an active result. Compounds with a hit are over-represented: about 2.6% of the library has one in this group of screens.

Screening COc1ccc(S[C@]2(C(=O)N3CCN(c4ncccn4)CC3)CC(=O)N(c3ccc(OC)cc3)[C@@H]2c2ccc(OC)cc2)cc1 returned PRMT1 inh inactive and SIAE inh inactive.
For CC1(C)CC(=O)C2=C(C1)N(CCN1CCOCC1)C1=C(C(=O)CC(C)(C)C1)C2c1cccc(F)c1 the results were PRMT1 inh inactive, SIAE inh inactive, TCR CD3 inh inactive, PME-1 primary 28, PAD4 inh inactive and Fam108B counter inactive.
CCOc1cc(CNc2ccc(O)cc2)ccc1OCc1ccc(Cl)cc1Cl was read as PME-1 primary 29, PAD4 inh 30 and Fam108B counter inactive.
CCCNC(=O)c1ccc2snnc2c1 was read as PRMT1 inh inactive, SIAE inh inactive, TCR CD3 inh inactive, PME-1 primary inactive, PAD4 inh inactive and Fam108B counter inactive.
CC(C)C1N=C2c3ccccc3N=C(SCc3cc(=O)n4cc(Cl)ccc4n3)N2C1=O (stereo not given) was read as PRMT1 inh inactive, SIAE inh 19, TCR CD3 inh inactive, PME-1 primary inactive, PAD4 inh inactive and Fam108B counter inactive.
O=C(Nc1nnc(-c2ccco2)s1)C1CCCCC1 was read as PRMT1 inh inactive, SIAE inh inactive, TCR CD3 inh inactive, PME-1 primary inactive, PAD4 inh inactive and Fam108B counter inactive.
Cc1sc2nc(-c3cccnc3)[nH]c(=O)c2c1-c1ccccc1 was read as PRMT1 inh 23, SIAE inh inactive, TCR CD3 inh inactive, PME-1 primary inactive, PAD4 inh inactive and Fam108B counter inactive.
Screening CC(=O)Nc1ccc(SC[C@H](C)CN2CC[C@H](C(C)(C)C)CCC2=O)cc1 returned PRMT1 inh 24, SIAE inh inactive, TCR CD3 inh inactive, PME-1 primary inactive and PAD4 inh inactive.
Screening CC(C)OC(=O)c1cn(-c2ccccc2)nc1-c1ccco1 returned PRMT1 inh 23, SIAE inh inactive, TCR CD3 inh inactive, PME-1 primary inactive, PAD4 inh inactive and Fam108B counter inactive.
Screening O=[N+]([O-])c1ccc(NN=Cc2cccc3ccccc23)cc1 returned PRMT1 inh inactive, SIAE inh inactive and TCR CD3 inh inactive.
Screening C=CCN(C(=O)[C@@H](C)[C@@H](O)c1ccc(Cl)cc1)c1ccccc1 returned PRMT1 inh inactive and SIAE inh inactive.
For C[C@H]1[C@H](N(Cc2ccccc2)Cc2ccccc2)CC[C@@]23CCCN2C(=O)CCC[C@@H]13 the results were PRMT1 inh inactive and SIAE inh inactive.
For O=C(N/N=C/c1c[nH]c2ccccc12)C1CC1(c1ccccc1)c1ccccc1 (stereo not given) the results were PRMT1 inh inactive, SIAE inh inactive, TCR CD3 inh inactive, PME-1 primary 31, PAD4 inh inactive and Fam108B counter inactive.
For CN1CCc2cccc3c2C1Cc1ccc(O)c(O)c1-3 (stereo not given) the results were PRMT1 inh 47, SIAE inh inactive, TCR CD3 inh inactive, PME-1 primary inactive, PAD4 inh inactive and Fam108B counter inactive.
`O=C1CCC[C@H]2Cc3nc4ccccc4cc3C[C@]23CCCN13` gave PRMT1 inh inactive and SIAE inh inactive.
Screening Cc1cccc(CS(=O)(=O)c2ncc(Cl)c(C(=O)NCc3ccc4c(c3)OCO4)n2)c1 returned PRMT1 inh 22, SIAE inh inactive, TCR CD3 inh inactive, PME-1 primary inactive, PAD4 inh inactive and Fam108B counter inactive.
`CCN(CC)C(=O)[C@H]1C[C@H](CC(=O)NCCc2ccccn2)C(=O)N2CCc3c([nH]c4cc(-c5ccco5)ccc34)[C@]12C` gave PRMT1 inh inactive, SIAE inh inactive, TCR CD3 inh inactive and PAD4 inh inactive.
Screening C[C@@H]1COc2cccc(N3CCSCC3)c2S(=O)(=O)N1C returned PRMT1 inh inactive and SIAE inh inactive.
`COC(=O)[C@H](CC(C)C)N(Cc1cn(Cc2ccccc2)nn1)S(=O)(=O)c1ccc(F)cc1Br` gave PRMT1 inh inactive and SIAE inh inactive.
Cc1ccc(OCC(=O)Nc2ccc3c4c(cccc24)CC3)c(C)c1 was read as PRMT1 inh inactive, SIAE inh inactive, TCR CD3 inh inactive, PME-1 primary inactive, PAD4 inh inactive and Fam108B counter inactive.
CC(=O)Nc1ccc(NC(=O)c2nc(S(=O)(=O)Cc3cccc(C)c3)ncc2Cl)cc1 was read as PRMT1 inh 32, SIAE inh inactive, TCR CD3 inh inactive, PME-1 primary inactive, PAD4 inh inactive and Fam108B counter inactive.
For Cc1ccc(-c2cc(C(=O)N3CCN(c4ncccn4)CC3)c3cc(Br)ccc3n2)o1 the results were PRMT1 inh 49, SIAE inh inactive, TCR CD3 inh inactive, PME-1 primary inactive, PAD4 inh inactive and Fam108B counter inactive.
For Clc1cccc(Cl)c1C1Nc2cccc3cccc(c23)N1 the results were PRMT1 inh 31, SIAE inh inactive, TCR CD3 inh inactive, PME-1 primary inactive, PAD4 inh inactive and Fam108B counter inactive.
`Cc1cc(O)c(-c2cc(O)c(C)cc2O)cc1O` gave PRMT1 inh 87, SIAE inh inactive, TCR CD3 inh inactive, PME-1 primary inactive, PAD4 inh inactive and Fam108B counter inactive.
O=C(CSc1ccc2c(c1)OCCO2)Nc1ncccc1O was read as PRMT1 inh 24, SIAE inh inactive, TCR CD3 inh inactive, PME-1 primary inactive, PAD4 inh inactive and Fam108B counter inactive.
For N=c1c2c(-c3ccccc3)c(-c3ccccc3)n(CCc3ccccc3)c2ncn1CCO the results were PRMT1 inh inactive and SIAE inh inactive.
Screening CCCCC#Cc1ccccc1COC[B-](F)(F)F returned PRMT1 inh inactive, SIAE inh inactive and TCR CD3 inh inactive.
`CCCCCCC(=O)N1CCC(c2nc3c(nnn3Cc3ccccc3Cl)c(=O)[nH]2)CC1` gave PRMT1 inh inactive, SIAE inh inactive, TCR CD3 inh inactive, PME-1 primary 27, PAD4 inh inactive and Fam108B counter inactive.
`CN1c2ccccc2N(C)C1(C)c1ccccc1` gave PRMT1 inh inactive, SIAE inh inactive, TCR CD3 inh inactive, PME-1 primary inactive, PAD4 inh inactive and Fam108B counter inactive.
CCOc1ccc(N=Nc2c(=O)[nH]n3c(=O)c4c([nH]c23)CCCC4)cc1 was read as PRMT1 inh inactive, SIAE inh inactive, TCR CD3 inh inactive, PME-1 primary 44, PAD4 inh inactive and Fam108B counter inactive.
For CNC(=S)N/N=C/c1c(Cl)cccc1Cl the results were PRMT1 inh inactive, SIAE inh inactive, TCR CD3 inh inactive, PME-1 primary inactive, PAD4 inh inactive and Fam108B counter inactive.
`O=C(CSc1nnc(-c2ccccc2)n1-c1ccc(Cl)cc1)c1ccccc1Br` gave PRMT1 inh inactive and SIAE inh inactive.
